Measured values published in the supplement of paper PMC11417369.
In all, about 25,000 sequences were measured (“ln(normalized median fluorescence intensity)”: median about 9.3, highest 2% from about 10 on). This is one part of a sample in which the highest values are shown more often than they occur.

System: PF3D7_0420300 AP2 domain 1 (GST-tagged)
Assay: gcPBM binding intensity (ln(normalized median fluorescence intensity)); higher = stronger DNA binding
Summary of the method: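 GST-tagged P. falciparum DNA-binding domains, expressed in E. coli (about 25 μg on average), were applied for 1 h to an Agilent 4 × 180k array of primer-extended double-stranded 36-bp intergenic genomic probes plus negative controls. The binding buffer was 1× PBS with 1% milk, 0.2 mg/ml BSA, 0.5% salmon testes DNA and 0.03% Triton X-100. Bound protein was detected with Alexa488 anti-GST antibody and scanned at 488 nm. Binding intensity is the highest Masliner-normalised natural-log median intensity across replicate spots of either probe orientation.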

Going from “ATTAATATTTAGACTTGTACATATATAATATATGTC [XGTACX_site3766]” to “AAATTCTTAACCCAACGTACATATAATAAATTCTTA [XGTACX_site8538]”, the “gcPBM binding intensity (ln)” value falls from 9.2 to 9.1.

Compared with “CAATCATTTTATTGTTGTACAGTAATTATGAATTCA [XGTACX_site7508]”, “TACAATGAAAAAATAACATGCAATTATATTTCTCTT [TGCATGCA_site833]” is higher in “gcPBM binding intensity (ln)” value: 9.03 for the first, 9.17 for the second.

First: TATATAAATTAACCAGTGCATTATTTGGAAATTATT
Second: CATTATGATTAAATATGTACATATTATTATATAAAT [XGTACX_site2477]
The “gcPBM binding intensity (ln)” value of the first is higher: 9.31 for the first, 9.08 for the second.

Compared with “GAAAAAAAAAAAAAAAAAAAAAGGAAAAAAGTGAAA [CACACA_negctrl_site996]”, “TATATATGTATATATGGTACAGAATATTCTACATTA [XGTACX_site5077]” is higher in “gcPBM binding intensity (ln)” value: 9.21 for the first, 9.23 for the second.

Going from “ATATCATTTTCCTGCACACATAAATTTATATAATAT [CACACA_site1048]” to TTTTTTTTCTATGTGGTGCACATTATTTTTTTTTTT, the “gcPBM binding intensity (ln)” value falls from 9.76 to 9.41.

First: CACAAAAAGAAACACACACACATATATATATATATA [CACACA_site999]
Second: AAATAAAACAGACACACACACACATACACAAAAAAA [CACACA_site7753]
The “gcPBM binding intensity (ln)” value of the first is lower: 9.73 for the first, 10.2 for the second.

Going from “TGAACACAGACAAATACACACAAAAAAAATAAATAA [CACACA_site4298]” to “AATACAGACAGACACACACACAAAATAAAATACAAA [CACACA_site245]”, the “gcPBM binding intensity (ln)” value rises from 9.79 to 10.1.

Compared with “TATATATACAGACACATACACACAAATAAAAAAACA [CACACA_site3413]”, “AACAAATACAGACACACACACACACTAATAAAAAAA [CACACA_site8067]” is higher in “gcPBM binding intensity (ln)” value: 10.1 for the first, 10.3 for the second.

First: TACAAACAGACATATACACACAAAAAAAAAATAAAA [CACACA_site2562]
Second: AAATTATAAATAATTTGTACATAAAAATTGGTAAAG [XGTACX_site5197]
The “gcPBM binding intensity (ln)” value of the first is higher: 9.91 for the first, 9.07 for the second.

First: CTTCAATTAAAATTCACACATATAAATTAAAATATT [CACACA_site6129]
Second: TACACCCACCAACACACACACACACCCAAAAAAAAA [CACACA_site498]
The “gcPBM binding intensity (ln)” value of the first is lower: 9.06 for the first, 10.1 for the second.

First: GTTACACCAACAAACACACACACACCGACACCCAAA [CACACA_site5361]
Second: AGCACCCACCAACACACACACACACCCACCCACCGA [CACACA_site368]
The “gcPBM binding intensity (ln)” value of the first is lower: 10.1 for the first, 10.3 for the second.

Going from “TGTTATATCAATAATATATAATAATACCCTTCTTTT [CACACA_negctrl_site1682]” to “GTTATAGAAGCATTCACACACACACGGACATACACA [CACACA_site6801]”, the “gcPBM binding intensity (ln)” value rises from 9.06 to 10.1.

First: TATAGAAGCGTTCACACACACACATACATACCCATA [CACACA_site4915]
Second: TATAGAAGCATTCACACACACACATACATACACATA [CACACA_site1466]
The “gcPBM binding intensity (ln)” value of the first is higher: 10.3 for the first, 10.2 for the second.

Going from “TTGTTATAGAAGCATTCACACACACCCATACATACA [CACACA_site8414]” to “TAGAAGCATGGACACACACACATACATACCCATACA [CACACA_site4916]”, the “gcPBM binding intensity (ln)” value rises from 9.87 to 10.

First: GTTATAGAAGCATTCACACACACACCCACATACACA [CACACA_site1465]
Second: ATTCACTAAAAAATTGCATGCAATAAATTTTTTTTT [TGCATGCA_site962]
The “gcPBM binding intensity (ln)” value of the first is higher: 10.1 for the first, 8.91 for the second.

Going from “TAATATATATATATATGTACATATATATTATGTATA [XGTACX_site4690]” to “TATATTTTCTATAGGTGTACTCCACATGCGGTGTTA [XGTACX_site7471]”, the “gcPBM binding intensity (ln)” value rises from 9.07 to 9.08.

Going from “ATGTATATGCAAACATGTACATATATAAACATATAT [XGTACX_site4159]” to “AAAAAAAAAAAAAAAAAAAAACACCCAAAAAAATAT [XGTACX_negctrl_site210]”, the “gcPBM binding intensity (ln)” value rises from 9.16 to 9.62.

Going from “TACACTTTTTATGAAGTGCATGTATAGCTCTTAAAA [GTGCAC_site9595]” to “ACCATATAAATAAACACACACACACCCATATATATA [CACACA_site2321]”, the “gcPBM binding intensity (ln)” value rises from 8.78 to 10.2.

Compared with “AACATATAAAAATGTGCACACACACCCATATATATA [CACACA_site1525]”, “CATATAAAAATGTGCACACACACACCGATATATATT [CACACA_site4940]” is higher in “gcPBM binding intensity (ln)” value: 9.97 for the first, 10.1 for the second.

First: TTCCCATGTAATATTAAACACACACCCATATAACAC [CACACA_site7905]
Second: TATTAAACGAAACACACACACACACCCATATATAAA [CACACA_site759]
The “gcPBM binding intensity (ln)” value of the first is lower: 9.76 for the first, 10.2 for the second.

Going from “AATATAAATAAAAACACACACACACCCATATATATA [CACACA_site2267]” to “AAAAAAAAAAAAAACACACACACACCCATAAATATA [CACACA_site151]”, the “gcPBM binding intensity (ln)” value falls from 10.1 to 9.88.

“CATATAAAAATGTGCACACACACACCCATATATATT [CACACA_site1526]” and “TTTATTAAACTTGACACACACACACCCACATATATA [CACACA_site760]” are the same in “gcPBM binding intensity (ln)” value: 10.2 for the first, 10.2 for the second.

First: TATATATTAAAACACACACACATATATATATATATA [CACACA_site3787]
Second: TATTAAACTGGACACACACACACACCCATATATAAA [CACACA_site4579]
The “gcPBM binding intensity (ln)” value of the first is lower: 9.67 for the first, 10.2 for the second.
